From PubChem BioAssay (Tox21)
Results filed as inconclusive are left out. Active and inactive are the calls of the source. Unless noted, the call rests on the fitted dose curve; in most records, active means well fitted curve in the direction sought with a large enough effect in the repeat runs; inconclusive means weak or mixed curves; inactive means no such curve, though single readings can be large; an effect the other way counts as inactive or inconclusive.

Experiments:
[1] = A CellTox Green Cytotoxicity Assay to monitor cytotoxicity in HEK293 cells - 16 hour (AID 1224888); further: nearly all actives have a fitted effect of over 35% in size
How it was run: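 Fluorescence intensity, read at 0, 8, 16, 24, 32 and 40 h of compound treatment, reflected dye binding to DNA of dead HEK293 cells; compounds (23 nL, DMSO) were added 5 h after plating cells with reagent.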

[2] = qHTS RealTime-Glo MT Cell Viability Assay in HepG2 cells - 0 hour (AID 1224889); further: nearly all actives have a fitted effect of over 50% in size
How it was run: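 qHTS, HepG2, 600 cells/well, RealTime-Glo (NanoLuc + prosubstrate) added with cells; 5 h preincubation; DMSO compound addition; 37 C; luminescence at 0/8/16/24/32/40 h.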

[3] = A CellTox Green Cytotoxicity Assay to monitor cytotoxicity in HepG2 cells - 8 hour (AID 1224890); further: nearly all actives have a fitted effect of over 45% in size
How it was run: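 Using 1536-well format, dye-containing HepG2 suspension was seeded, allowed 5 h at 37 C/5% CO2, dosed by pintool with compounds, positive and negative controls, and imaged for fluorescence across 40 h.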

[4] = qHTS assay to identify small molecule antagonists of the estrogen receptor alpha (ER-alpha) signaling pathway using the BG1 cell line in the presence of 0.1 nM 17-beta-estradiol - cell viability counter screen (AID 1259241); further: nearly all actives have a fitted effect of over 40% in size
How it was run: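 VM7Luc4E2 cells (endogenous ER-alpha, 4×ERE-luciferase), hormone-starved 5 days in charcoal-stripped FBS, were treated with compounds plus 0.1 nM 17beta-estradiol for 22 hr at 37C; viability read in same wells as CellTiter-Fluor live-cell protease fluorescence.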

[5] = qHTS assay to identify small molecule antagonists of the androgen receptor (AR) signaling pathway using the MDA cell line in the presence of 0.5 nM R1881 - cell viability counter screen (AID 1259242); further: nearly all actives have a fitted effect of over 45% in size
How it was run: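 Viability of MDA-kb2 cells was multiplexed with the luciferase AR readout; after 16 hr with compounds and R1881 at 0.5 nM final, CellTiter-Fluor fluorescence was recorded.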

[6] = target: Estrogen receptor (Homo sapiens) (UniProt P03372); experiment: qHTS assay to identify small molecule antagonists of the estrogen receptor alpha (ER-alpha) signaling pathway using the BG1 cell line in the presence of 0.1 nM 17-beta-estradiol (AID 1259244); further: nearly all actives have a fitted effect of over 50% in size
Sequence of Estrogen receptor (Homo sapiens) (P03372 whole entry, looked up): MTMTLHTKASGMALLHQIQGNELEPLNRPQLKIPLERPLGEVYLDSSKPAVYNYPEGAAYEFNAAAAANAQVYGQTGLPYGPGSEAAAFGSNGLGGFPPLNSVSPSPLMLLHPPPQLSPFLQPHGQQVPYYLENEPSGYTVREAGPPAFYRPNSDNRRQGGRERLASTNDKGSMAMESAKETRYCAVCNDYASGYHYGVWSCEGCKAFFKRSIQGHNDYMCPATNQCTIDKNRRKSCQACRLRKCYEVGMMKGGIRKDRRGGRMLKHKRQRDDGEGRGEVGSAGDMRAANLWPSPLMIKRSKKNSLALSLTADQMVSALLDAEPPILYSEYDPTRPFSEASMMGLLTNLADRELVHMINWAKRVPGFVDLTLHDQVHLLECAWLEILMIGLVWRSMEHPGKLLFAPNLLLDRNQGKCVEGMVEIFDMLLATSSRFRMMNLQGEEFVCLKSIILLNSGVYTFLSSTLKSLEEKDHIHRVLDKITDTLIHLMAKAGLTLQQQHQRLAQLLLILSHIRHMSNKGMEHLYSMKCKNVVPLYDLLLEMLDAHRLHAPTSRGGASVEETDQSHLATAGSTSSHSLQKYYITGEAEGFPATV
How it was run: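 Estradiol at 0.1 nM (final) stimulates the endogenous ER-alpha of VM7Luc4E2 cells carrying an ERE-driven luciferase; compounds are co-incubated 22 h at 37C and luciferase output quantified by luminescence.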

[7] = qHTS assay to identify small molecule HDAC inhibitors (AID 1259364);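 further: wild-type HCT-116 cells with endogenous class I/II HDAC activity; top concentration of the series differs between compounds; nearly all actives have a fitted effect of over 45% in size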
How it was run: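 Read-out: luminescence of HDAC-Glo I/II reagent, 30 min RT, reflecting class I/II deacetylase activity in whole HCT-116 cells pre-exposed 2 h to DMSO-dissolved compounds.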

[8] = qHTS assay to identify small molecule HDAC inhibitors - cell viability counter screen (AID 1259365); further: series mostly up to about 92 µM; nearly all actives have a fitted effect of over 50% in size
How it was run: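 Wild-type HCT-116 cells were seeded at 1,500 per well, incubated overnight at 37 C, then exposed to compounds in DMSO for 2hr. Viability was read by CellTiter-Glo luminescence after 30min at room temperature.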

[9] = qHTS assay to identify small molecule agonists of the sonic hedgehog signaling (Shh) pathway - cell viability counter screen (AID 1259366); further: nearly all actives have a fitted effect of over 50% in size
How it was run: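 NIH/3T3-derived 3T3 Gli1-Luc cells (stable Gli1-responsive firefly luciferase reporter) were seeded, rested 4 hr at 37 C/5% CO2, then exposed to compounds in DMSO for 24 hr; viability was read by CellTiter-Fluor fluorescence in the same wells.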

[10] = qHTS assay to identify small molecule antagonists of the sonic hedgehog signaling (Shh) pathway - cell viability counter screen (AID 1259367); further: nearly all actives have a fitted effect of over 55% in size
How it was run: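 After a 4 hr settling period, 3T3 Gli1-Luc cells were treated with DMSO-dissolved chemicals and conditioned medium, kept 24 hr at 37C in 5% CO2, and assayed for viability by CellTiter-Fluor fluorescence following 1 hr reagent incubation.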

[11] = qHTS assay to identify small molecule agonists of the sonic hedgehog signaling (Shh) pathway (AID 1259368; calls by dose curve; further: series mostly up to about 92 µM; nearly all actives have a fitted effect of over 15% in size)
How it was run: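 A Gli1 transcriptional response element controlled firefly luciferase in 3T3Gli1-Luc cells. Compounds and a positive control were added 4 hr after plating, and cells were incubated a further 24 hr at 37 C before luminescence detection.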

[12] = qHTS assay to identify small molecule antagonists of the sonic hedgehog signaling (Shh) pathway (AID 1259369; calls by dose curve; further: nearly all actives have a fitted effect of over 45% in size)
How it was run: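 For antagonist detection, the reporter line received test compounds together with conditioned medium, incubated 24hr at 37 C, 5% CO2, then luminescence was recorded following 30min room-temperature luciferase reagent incubation.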

[13] = target: Estrogen receptor beta (Homo sapiens) (UniProt Q92731); experiment: qHTS assay to identify small molecule agonists of the estrogen receptor beta (ER-beta) signaling pathway (AID 1259377; active means well fitted activation curve with a large enough effect in the signal ratio in the repeat runs, not every such curve was filed as active; the % refers to the signal ratio)
Sequence of Estrogen receptor beta (Homo sapiens) (Q92731 whole entry, looked up): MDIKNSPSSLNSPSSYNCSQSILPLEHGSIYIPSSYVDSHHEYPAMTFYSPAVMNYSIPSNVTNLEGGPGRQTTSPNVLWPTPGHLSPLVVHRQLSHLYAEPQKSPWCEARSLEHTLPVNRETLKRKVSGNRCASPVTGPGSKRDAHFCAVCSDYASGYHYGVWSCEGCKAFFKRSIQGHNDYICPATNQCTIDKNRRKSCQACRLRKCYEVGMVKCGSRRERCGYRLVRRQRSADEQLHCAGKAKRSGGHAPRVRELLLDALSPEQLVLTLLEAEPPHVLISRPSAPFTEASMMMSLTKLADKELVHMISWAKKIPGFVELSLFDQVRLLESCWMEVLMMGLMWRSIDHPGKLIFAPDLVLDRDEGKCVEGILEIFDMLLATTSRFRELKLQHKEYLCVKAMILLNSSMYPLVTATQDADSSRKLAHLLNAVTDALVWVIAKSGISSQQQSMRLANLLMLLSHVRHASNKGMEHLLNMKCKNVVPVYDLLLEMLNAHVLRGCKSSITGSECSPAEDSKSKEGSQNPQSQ
How it was run: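 ER-beta-UAS-bla HEK293T (GripTite) cells carrying a UAS-driven beta-lactamase reporter, in medium with 2% charcoal-stripped FBS, were exposed to compounds for 16 hr at 37C; LiveBLAzer B/G FRET substrate was then added and fluorescence read after 2 hours at room temperature.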

[14] = target: Estrogen receptor beta (Homo sapiens) (UniProt Q92731); experiment: qHTS assay to identify small molecule antagonists of the estrogen receptor beta (ER-beta) signaling pathway (AID 1259378; active means well fitted inhibition curve with a large enough effect in the signal ratio in the repeat runs, not every such curve was filed as active; the % refers to the signal ratio)
How it was run: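 ER-beta-UAS-bla HEK293T (GripTite) cells in 2% charcoal-stripped FBS medium were preincubated 6 hr at 37C, dosed with compound, then stimulated with 1 nM E2 (final) for 16 hr; beta-lactamase reporter read by B/G FRET fluorescence after 2 hr substrate loading.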

[15] = qHTS assay to identify small molecule agonists of the androgen receptor (AR) signaling pathway in the presence of an antagonist - cell viability counter screen (AID 1259379);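 further: MDA-kb2 human breast cancer cells carrying an MMTV luciferase reporter; series mostly up to about 92 µM; nearly all actives have a fitted effect of over 25% in size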
How it was run: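 Seed MDA-kb2 at 3,000 cells/well; incubate 5 hr, 37C, 0% CO2. Add nilutamide to 3.0uM final, then pin compounds at 15 concentrations. Incubate 16 hr. Add CellTiter-Fluor at 15 hr, read fluorescence after 1 hr.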

[16] = qHTS assay to identify small molecule agonists of the estrogen receptor beta (ER-beta) signaling pathway - cell viability counter screen (AID 1259380); further: nearly all actives have a fitted effect of over 30% in size
How it was run: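 CellTiter-Glo read, 30 min RT, same wells as bla assay; cells ER-beta-UAS-bla HEK293T; 16 hr compound, 37C; medium 2% charcoal-stripped FBS.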

[17] = qHTS assay to identify small molecule antagonists of the estrogen receptor beta (ER-beta) signaling pathway - cell viability counter screen (AID 1259382); further: series mostly up to about 92 µM; nearly all actives have a fitted effect of over 55% in size
How it was run: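 In this multiplexed counter screen, cells were seeded at 2,000 per well in medium with 2% charcoal-stripped FBS and incubated 6 hr before compound and 1nM final E2 were added. Sixteen hours later, ATP-based luminescence reported viability.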

[18] = qHTS assay to identify small molecule phospholipidosis (PLD) inducers (AID 1259344; active means well fitted curve in the direction sought with a large enough effect; an effect the other way counts as inactive or inconclusive)
How it was run: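 HepG2 cells grown on collagen I take up LipidTOX Red while exposed to compound for 24 h; after fixation they are imaged at 20x and pit metrics are extracted.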
On the % scale 0 is the no-effect control and ±100 the full control effect.

CCOC(=O)CN1CCCC1=O
inactive: Potency [1] | Potency [2] | Potency [3] | outcome [4] | outcome [5] | outcome [6] | Potency [7] | outcome [8] | outcome [9] | outcome [10] | outcome [11] | Potency [12] | Potency [13] | outcome [14] | outcome [15] | Potency [16] | outcome [17]

O=S(=O)(O)c1ccc(Cl)cc1
inactive: Potency [1] | Potency [2] | Potency [3] | outcome [4] | outcome [5] | outcome [6] | Potency [7] | outcome [8] | outcome [9] | outcome [10] | outcome [11] | Potency [12] | Potency [13] | outcome [14] | outcome [15] | Potency [16] | outcome [17]

C[C@@H]1NC(=O)[C@@H](N)CNC(=O)[C@H](C2CCNC(N)=N2)NC(=O)/C(=C/NC(N)=O)NC(=O)[C@H](CNC(=O)C[C@@H](N)CCCN)NC1=O (stereo partly specified)
inactive: activity change [1] 17.5% [at 0.29 µM, hits give high values] | activity change, negative = cytotoxicity [2] 5.25% [at 0.29 µM] | cytotoxicity increase [3] -1.65% [at 0.29 µM] | activity change, negative = cytotoxicity [4] 6.75% [at 0.349 µM] | viability change, negative = cytotoxic [5] 2.87% [at 0.349 µM] | activity change, negative = inhibition [6] 11.8% [at 0.349 µM] | Potency [18] | activity change, negative = cytotoxicity [8] -0.0427% [at 0.349 µM] | viability change, negative = cytotoxic [9] -4% [at 0.349 µM] | viability change, negative = cytotoxic [10] 1.74% [at 0.349 µM] | activity change [11] 0.0291% [at 0.349 µM] | activity change, negative = inhibition [12] 22.6% [at 0.349 µM] | activation [13] 1.61% [at 0.348 µM] | activity, negative = inhibition [14] -0.409% [at 0.349 µM] | activity change, negative = cytotoxicity [15] 5.61% [at 0.35 µM] | activity change, negative = cytotoxicity [16] 11.9% [at 0.349 µM] | activity change, negative = cytotoxicity [17] 4.08% [at 0.349 µM]

CN(C)c1ccncc1
inactive: Potency [1] | Potency [2] | Potency [3] | outcome [4] | outcome [5] | outcome [6] | Potency [7] | outcome [8] | outcome [9] | outcome [10] | outcome [11] | Potency [12] | Potency [13] | outcome [14] | outcome [15] | Potency [16] | outcome [17]

CCCC(=O)OC
inactive: Potency [1] | Potency [2] | Potency [3] | outcome [4] | outcome [5] | outcome [6] | Potency [7] | outcome [8] | outcome [9] | outcome [10] | outcome [11] | Potency [12] | Potency [13] | outcome [14] | outcome [15] | Potency [16] | outcome [17]

O=C(O)Cc1ccccc1Oc1ccc(Cl)cc1Cl
inactive: Potency [1] | Potency [2] | Potency [3] | outcome [4] | outcome [5] | outcome [6] | Potency [18] | Potency [7] | outcome [8] | outcome [9] | outcome [10] | outcome [11] | Potency [12] | outcome [15] | Potency [16] | outcome [17]

O=C(OOC(=O)c1ccccc1)c1ccccc1
inactive: Potency [1] | Potency [2] | Potency [3] | outcome [4] | outcome [5] | outcome [6] | Potency [18] | outcome [8] | outcome [9] | outcome [10] | outcome [11] | Potency [12] | outcome [15] | Potency [16] | outcome [17]
